Measured values published in PubChem BioAssay (NCATS).
Results filed as inconclusive are left out. Activity calls are given as the source filed them. Calls follow the shape of the dose curve; as a rule, active = well fitted inhibition curve with a large enough effect; inconclusive = small, poorly fitted or top-dose-only effect; inactive = flat fitted curve, though single readings scatter.

Key:
[1] = tested on: CRL-7250; assay: Cytotoxic Profiling of Annotated Libraries Using Quantitative High-Throughput Screening (AID 1296008); conditions: Five cell lines viability, CellTiter-Glo ATP luminescence, 48-72 h; max response: active compounds read low; as to max response: % is scaled to controls: 0 for no effect and ±100 for the full control effect
Summary of the method: (§1)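 Cytotoxicity was measured as CellTiter-Glo ATP luminescence, read after 10 min at room temperature. Compound treatment of the cells lasted 48 or 72 hr at 37 degrees Celsius in a qHTS format.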

[2] = tested on: HEK293; assay: as above; conditions: Five cell lines viability, CellTiter-Glo ATP luminescence, 48-72 h; max response: active compounds read low
Summary of the method: as §1

[3] = tested on: HaCat; assay: as above; conditions: Five cell lines viability, CellTiter-Glo ATP luminescence, 48-72 h; max response: active compounds read low
Summary of the method: as §1

[4] = tested on: KB-3-1; assay: as above; conditions: Five cell lines viability, CellTiter-Glo ATP luminescence, 48-72 h; max response: active compounds read low
Summary of the method: as §1

[5] = tested on: NIH3T3; assay: as above; conditions: Five cell lines viability, CellTiter-Glo ATP luminescence, 48-72 h; max response: active compounds read low
Summary of the method: as §1

[6] = tested on: HACAT; assay: qHTS assay to identify novel small-molecules to repurpose for Merkel cell carcinoma treatment (AID 1296009); conditions: MCC and control cell lines, CellTiter-Glo viability, 72 h; at 44.8 µM (top of the series) unless noted
Summary of the method: (§2)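 After compound transfer in DMSO, plates were kept 72 hr at 37 degree celsius. Luminescent ATP signal from CellTiter-Glo served as viability measure, normalized against DMSO and no-cell controls.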

[7] = tested on: HEK293T; assay: as above; conditions: MCC and control cell lines, CellTiter-Glo viability, 72 h; series mostly up to 44.8 µM
Summary of the method: as §2
Also: nearly all actives have a fitted effect of over 60% in size.

C=C1C(=O)OC2CC(C)=C(C(C)CCCO[C@@H]3O[C@H](CO)[C@@H](O)[C@H](O)[C@H]3O)C(O)C12 (stereo partly drawn)
inactive: max response [1] -0.682% | outcome [2] | outcome [3] | outcome [4] | outcome [5] | outcome [6] inactive [at 17.4 µM] | Potency [7]

C[C@@H]1C(=O)O[C@H]2[C@H]1CC[C@@]1(C)C(=O)C=C[C@](C)(O)[C@H]21
inactive: outcome [1] | outcome [2] | outcome [3] | max response [4] 1.87% | max response [5] -2.11% | outcome [6] | Potency [7]

CC12CC34C=CC(=O)C(C)(CCC(=O)O)C3C(CC1C4)O2 (stereo not drawn)
inactive: outcome [1] | outcome [2] | outcome [3] | max response [4] 5.48% | outcome [5] | outcome [6] | Potency [7]

COc1cccc(-n2nc(C(=O)O)cc2-c2ccc(C3CCCCC3)c(Cl)c2)c1
inactive: outcome [1] | outcome [2] | outcome [3] | outcome [4] | max response [5] 2.94% | outcome [6] | Potency [7]

COc1cc(/C=C/C(=O)OC[C@H]2O[C@H](O[C@]3(CO)O[C@H](CO)[C@@H](O)[C@@H]3O)[C@H](O)[C@@H](O)[C@@H]2O)cc(OC)c1O
inactive: max response [1] 0.115% | outcome [2] | outcome [3] | max response [4] -1.09% | max response [5] -20.7% | outcome [6] inactive [at 17.4 µM] | Potency [7]

CC(C)C(C#N)O[C@@H]1O[C@H](CO[C@@H]2OC[C@](O)(CO)[C@H]2O)[C@@H](O)[C@H](O)[C@H]1O (stereo partly drawn)
inactive: max response [1] 0.582% | outcome [2] | outcome [3] | max response [4] 5.78% | max response [5] 3.22% | outcome [6] | Potency [7]

C[C@H]1CN(C[C@H](Cc2ccccc2)C(=O)NCC(=O)O)CC[C@@]1(C)c1cccc(O)c1
inactive: max response [1] -8.36% | outcome [2] | outcome [3] | outcome [4] | outcome [5] | outcome [6] | Potency [7]

CC1OC(O[C@H]2[C@@H](O)C[C@@]3(C)C([C@H](O)C[C@]4(C)C3CC=C3C5CC(C)(C)CC[C@]5(C(=O)OC5OC(CO)C(O)C(O)C5OC5OCC(OC6OCC(OC7OCC(O)C(O)C7O)C(O)C6O)C(OC6OCC(O)(CO)C6O)C5O)CC[C@]34C)[C@]2(C)CO)C(O)C(O)C1O (stereo partly drawn)
inactive: outcome [1] | outcome [2] | outcome [3] | max response [4] 0.161% | outcome [5] | outcome [6] inactive [at 9.27 µM] | outcome [7] inactive [at 9.27 µM]

CCOC(=O)c1ccnc(CNCC(=O)N(CC)CCN(C)C)c1
inactive: max response [1] 3.74% | outcome [2] | outcome [3] | max response [4] 5.64% | outcome [5] | outcome [6] | Potency [7]

C1CCN2CC3C[C@@H](CN4CCCC[C@@H]34)[C@H]2C1
inactive: max response [1] 3.38% | outcome [2] | outcome [3] | max response [4] 5.45% | max response [5] -1.12% | outcome [6] | Potency [7]

CC1=CC[C@]2(C(=O)O[C@@H]3O[C@H](CO[C@@H]4O[C@H](CO)[C@@H](O[C@@H]5O[C@@H](C)[C@H](O)[C@@H](O)[C@H]5O)[C@H](O)[C@H]4O)[C@@H](O)[C@H](O)[C@H]3O)CC[C@]3(C)C(CCC4[C@@]5(C)C[C@@H](O)[C@H](O)[C@@](C)(CO)C5CC[C@]43C)C2C1C (stereo partly drawn)
inactive: max response [1] -9.97% | outcome [2] | outcome [3] | max response [4] 0.857% | outcome [5] | outcome [6] inactive [at 9.27 µM] | outcome [7] inactive [at 9.27 µM]

COc1c2c(c(C)c3c1C(=O)OC3)OC1(C)CC(O)C3(O)C(C)(C)OC(=O)CCC3(C)C1C2 (stereo not drawn)
inactive: max response [1] -8.09% | outcome [2] | outcome [3] | max response [4] 8.81% | outcome [5] | outcome [6] inactive [at 17.4 µM] | Potency [7]

C[C@]12CCC[C@](C)(C(=O)O)C1CCC13C=C(CO)C(CCC12)C3 (stereo partly drawn)
inactive: max response [1] -11% | outcome [2] | outcome [3] | max response [4] 2.91% | outcome [5] | outcome [6] | Potency [7]

COC(=O)C1=C[C@@H](O)[C@@H](O)[C@H](O[C@@H]2O[C@H](COC(=O)/C=C/c3ccccc3)[C@@H](O)[C@H](O)[C@H]2O)C1
inactive: outcome [1] | outcome [2] | outcome [3] | max response [4] 3.55% | outcome [5] | outcome [6] inactive [at 17.4 µM] | Potency [7]

CCNC(=O)CCC/C=C\C[C@@H]1[C@@H](/C=C/C(O)CCc2ccccc2)[C@@H](O)C[C@@H]1O (stereo partly drawn)
inactive: outcome [1] | outcome [2] | outcome [3] | max response [4] 9.15% | outcome [5] | outcome [6] | Potency [7]

CC(=O)c1c(C)cc(O)cc1O[C@@H]1O[C@H](CO)[C@@H](O)[C@H](O)[C@H]1O
inactive: max response [1] -5.78% | outcome [2] | outcome [3] | outcome [4] | outcome [5] | outcome [6] | Potency [7]

C=C(C)C(=O)O[C@H]1C[C@@](C)(OC(C)=O)[C@@]2(O)CC[C@@](C)(O)[C@H](OC(C)=O)[C@@]23OC(=O)C(COC)=C13
inactive: max response [1] 3.52% | outcome [2] | outcome [3] | max response [4] 6.06% | outcome [5] | outcome [6] inactive [at 17.4 µM] | Potency [7]

CC(C)(C)c1cc(CN2CCN(CC(O)c3ccc(Cl)cc3)CC2)cc(C(C)(C)C)c1O (stereo not drawn)
inactive: max response [1] -1.02% | outcome [2] | outcome [3] | max response [4] -8.12% | outcome [5] | outcome [6] | Potency [7]

CC1CC(=O)C2=C(O1)OC1(C)CCC3C(C)(C)C=CC(=O)C3(C)C1C2 (stereo not drawn)
inactive: max response [1] -3.54% | outcome [2] | outcome [3] | outcome [4] | outcome [5] | outcome [6] | Potency [7]

CCOc1nc2cccc(C(=O)O)c2n1Cc1ccc(-c2ccccc2-c2noc(=O)[nH]2)cc1
inactive: max response [1] 4.39% | outcome [2] | outcome [3] | outcome [4] | max response [5] -8.35% | outcome [6] | Potency [7]

C/C=C1\[C@H](O[C@@H]2O[C@H](CO)[C@@H](O)[C@H](O)[C@H]2O)OC=C(C(=O)OC)[C@H]1CC(=O)OC
inactive: outcome [1] | outcome [2] | outcome [3] | max response [4] 5.8% | outcome [5] | outcome [6] inactive [at 17.4 µM] | Potency [7]

CCOC(=O)c1ccc(N(C)c2csc(-c3ccccc3)n2)cc1
inactive: max response [1] 4.84% | outcome [2] | outcome [3] | max response [4] 0.515% | outcome [5] | outcome [6] | Potency [7]

CCC(C)C(=O)O[C@@H]1[C@@H](O)[C@@H](O[C@H]2O[C@H](CO)[C@@H](O)[C@H](O)[C@H]2O)O[C@H](CO)[C@H]1O (stereo partly drawn)
inactive: outcome [1] | outcome [2] | outcome [3] | outcome [4] | outcome [5] | outcome [6] inactive [at 17.4 µM] | Potency [7]

O=C(O[C@H]1[C@@H]2C=CO[C@@H](O[C@@H]3O[C@H](CO)[C@@H](O)[C@H](O)[C@H]3O)[C@@H]2[C@@]2(CO)O[C@@H]12)c1ccc(O)cc1
inactive: max response [1] 1.96% | outcome [2] | outcome [3] | max response [4] 3.57% | outcome [5] | outcome [6] inactive [at 17.4 µM] | Potency [7]
